Screening results: PubChem, The Scripps Research Institute Molecular Screening Center
Most compounds without a hit are left out; they make up all but 3.5% or so of the library.
TEAD-YAP inh = TEAD-YAP interaction inhibition | AID 1259422 | HEK-TIYL cells, TEAD-Gal4/YAP UAS-luciferase luminescence | inhibition, % at 9.12 µM | hit rate 1.4% among 640,000; in the data active means inhibition above about 32%;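 further: 0% = median of test compound wells and 100% = reference inhibitor wells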
GPR151 ag = activators of human GPR151; hit rate 1% among 650,000; PathHunter beta-arrestin GPR151 cells, luminescence; Q8TDV0; activation, % at 11.2 µM; in the data active means activation above about 4.9%;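 further: 0% = median of compound wells and 100% = cells with positive control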
MITF primary = human MITF inhibition, primary screen; O75030; AlphaScreen MITF homodimerization, bead proximity signal; inhibition, % at 2.6 µM; hit rate 0.91% among 650,000; AID 1259374; in the data active means inhibition above about 50%;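 further: 0% = vehicle wells with protein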
FBW7 activator = activators of human E3 ligase FBW7 | Q969H0 | AlphaScreen FBW7–phospho-cyclin E peptide binding, activator screen | normalized activity (activation), % at 26.1 µM | hit rate 0.13% among 650,000 | AID 1259310; in the data active means normalized activity above about 1.9%;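 further: purified mutant Fbw7 with reduced substrate affinity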
Target sequence (Q969H0 whole entry, looked up): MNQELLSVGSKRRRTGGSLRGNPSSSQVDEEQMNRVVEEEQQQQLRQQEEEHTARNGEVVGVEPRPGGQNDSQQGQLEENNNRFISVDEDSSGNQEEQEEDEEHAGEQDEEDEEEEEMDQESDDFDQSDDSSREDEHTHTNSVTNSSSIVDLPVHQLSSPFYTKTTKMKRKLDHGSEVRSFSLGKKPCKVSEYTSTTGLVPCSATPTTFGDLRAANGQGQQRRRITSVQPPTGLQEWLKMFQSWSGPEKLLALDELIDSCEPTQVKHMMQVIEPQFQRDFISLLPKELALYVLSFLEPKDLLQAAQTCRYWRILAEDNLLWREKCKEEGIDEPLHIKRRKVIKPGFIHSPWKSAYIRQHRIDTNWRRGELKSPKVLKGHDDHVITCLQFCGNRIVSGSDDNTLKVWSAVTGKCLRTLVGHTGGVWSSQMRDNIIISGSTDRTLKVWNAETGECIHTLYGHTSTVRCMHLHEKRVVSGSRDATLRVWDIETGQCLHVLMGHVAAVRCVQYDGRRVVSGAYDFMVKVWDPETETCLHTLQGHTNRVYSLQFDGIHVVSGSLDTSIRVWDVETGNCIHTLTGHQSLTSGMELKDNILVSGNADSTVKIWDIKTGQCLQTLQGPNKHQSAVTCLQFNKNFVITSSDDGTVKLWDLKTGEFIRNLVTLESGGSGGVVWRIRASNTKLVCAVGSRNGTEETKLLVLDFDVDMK
GPR151 confirm = confirmation of human GPR151 activators; shares compounds with GPR151 ag; GPR151 PathHunter beta-arrestin cells, luminescence, 90 min; % of EA-reagent control over plate median; activation, % at 11.2 µM; 6,700 tested, under 10 active; AID 1508609;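 active means mean percent activation across replicates above the confirmation screen cutoff of 4.91%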
GPR119 ag = GPR119 activation, counter-screen for GPR151 activators. shares compounds with GPR151 ag. GPR119 PathHunter beta-arrestin cells, luminescence, 90 min; 0 = compound-well median, 100 = enzyme-acceptor control. hit rate 0.3% among 6,700. activation, % at 11.2 µM;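 active means mean percent activation in the counterscreen above 29.09%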;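 further: counterscreen on off-target GPR119 to flag nonselective hits from the GPR151 activator screen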
Numbers without * were called inactive; nt = not tested or not shown.

SMILES	TEAD-YAP inh	GPR151 ag	MITF primary	FBW7 activator	GPR151 confirm	GPR119 ag
C=CCNC(=O)CCN1C(=O)c2ccccc2C1=O	-3.5	5.6*	-6.2	-0.1	1.6	1.3
CC(=O)c1cc(F)c(N2CCN(C(=O)c3cc(F)c(F)cc3Br)CC2)cc1C	7.8	-0.1	6.8	0.9	nt	nt
COc1cccc(Nc2cc(C)nc3ccc(OC)cc23)c1	8.1	1.5	29.2	0.1	nt	nt
CC(Oc1ccc(Br)cc1)C(=O)Nc1ccc(C(N)=O)cc1 (stereo not drawn)	8.3	5.7*	-7.4	-0.3	-0.2	-2.0
COc1ccc(-c2noc(C(C)c3ccc([N+](=O)[O-])cc3)n2)cc1 (stereo not drawn)	-4.9	5.1*	4.4	0.1	-0.2	1.1
CN(C)c1cccc(C(=O)OCC(=O)c2cc3ccccc3o2)c1	18.3	5.2*	7.8	0.2	-1.1	-4.8
CCCCn1c(=O)c2c(nc3n(-c4ccc(C(=O)OCC)cc4)c(C)cn23)n(C)c1=O	6.4	5.6*	14.7	0.3	1.3	-10.5
CC1CCCCC1NC(=O)CNC(=S)N(Cc1cccs1)C1CCCCC1 (stereo not drawn)	-13.6	-0.2	-15.2	0.1	nt	nt
O=C1C2C3C=CC(CC3)C2C(=O)N1Cc1ccc([N+](=O)[O-])cc1 (stereo not drawn)	10.8	-3.0	14.2	0.1	nt	nt
Nc1nc2c(nc(NCCCN3CCOCC3)n2[C@@H]2O[C@H](CO)[C@@H](O)[C@H]2O)c(=O)[nH]1	3.8	-1.0	-0.6	-0.1	nt	nt
CCOC(=O)NC(O)C(Br)(Br)Br (stereo not drawn)	-3.1	1.4	-3.4	-0.1	nt	nt
COc1ccccc1-c1csc(NC(=O)c2ccc(C(C)=O)cc2)n1	-4.4	2.5	2.2	0.0	nt	nt
O=C(c1ccco1)N1CCC(c2nc3c(nnn3Cc3ccccc3Cl)c(=O)[nH]2)CC1	8.5	5.7*	5.0	0.7	1.3	13.1
CCCS(=O)(=O)N1CCN=C1SCc1cccc([N+](=O)[O-])c1	-14.0	5.3*	7.7	0.0	-0.4	-2.1
COc1ccc(C(=O)N2CCN(Cc3ccc4ccccc4c3)CC2)cc1	36.1*	7.7*	47.3	-0.5	0.9	-0.9
COc1ccc(C(=O)NC2=C(C#N)CCC2)cc1OC	-2.0	1.0	20.7	0.1	nt	nt
Cc1ccc(S(=O)(=O)N2C(=O)CCC2C(=O)O/N=C(\N)c2cccnc2)cc1 (stereo not drawn)	1.8	5.2*	3.3	0.0	1.2	7.0
O=C(Nc1cccc(C(=O)O)c1)/C(=C/c1ccc([N+](=O)[O-])cc1)NC(=O)c1ccccc1	-0.8	-1.5	-3.4	0.5	nt	nt
CCOc1ccc(/C(O)=C2\C(=O)C(=O)N(c3nc(C)c(C(=O)OC)s3)C2c2ccc(C)cc2)cc1C (stereo not drawn)	-2.3	5.0*	6.7	-0.1	-0.6	0.2
Cc1cccnc1C(NC(=O)C1CCN(C(=O)c2ccoc2)CC1)c1ccccc1 (stereo not drawn)	-6.3	-0.4	12.6	1.6	nt	nt
COc1ccc(CCNC(=O)C(=O)NCCC(C)C)cc1OC	0.2	-0.7	15.7	0.1	nt	nt
C=CCNC(=O)c1cnc2sc3ccccc3n2c1=O	2.4	-0.6	-0.7	0.2	nt	nt
Cc1cc(-n2c(SCc3ccccc3)nc3ccsc3c2=O)ccc1Cl	-7.4	5.6*	0.5	0.0	1.4	7.9
Cc1ccc2sc(NC(=O)/C=C/C(=O)O)nc2c1	14.3	-3.3	11.0	-0.1	nt	nt
COc1ccc(C(=O)NC(=S)Nc2ccc3c(c2)C(=O)N(C)C3=O)cc1Br	-3.5	0.2	-6.7	0.1	nt	nt
SMILES	TEAD-YAP inh	GPR151 ag	MITF primary	FBW7 activator	GPR151 confirm	GPR119 ag
COc1ccc(-c2cnc(NCCc3c[nH]c4ccccc34)nc2)cc1	-11.2	5.2*	0.0	0.1	-0.2	-7.9
c1ccc(CC2CCN(Cc3ccccn3)CC2)cc1	2.0	3.2	23.8	-0.3	nt	nt
COC(=O)C(Cc1c[nH]c2ccccc12)NC(=O)C(=O)c1c(C)[nH]c2ccccc12 (stereo not drawn)	3.4	6.9*	7.5	0.1	-0.2	6.3
COc1ccc(OCCN2CCNCC2)cc1	3.5	-0.4	-1.8	-0.2	nt	nt
Cc1cc(C)c2[nH]c(=O)c(CN(CCCO)Cc3nnnn3CCc3ccccc3)cc2c1	13.8	6.0*	10.2	0.6	1.2	9.1
COc1cc(Nc2nc(NCCO)c3ncn(-c4ccsc4)c3n2)cc(OC)c1OC	36.8*	5.6*	0.2	0.2	0.2	12.0
CC1CCN(C(=O)N2c3ccccc3Sc3ccccc32)CC1	-3.9	1.0	11.9	0.3	nt	nt
CC1=C(C(=O)OCC2CCCO2)C(c2cccc([N+](=O)[O-])c2)C2=C(CCCC2=O)N1 (stereo not drawn)	8.5	6.1*	3.9	-0.2	0.0	8.4
CN(Cc1ccn[nH]1)C(=O)c1cccc(OC2CCN(C(=O)C3CC3)CC2)c1	2.1	4.9*	4.7	0.1	-1.0	-21.8
Cc1cc(Cl)ccc1OCCn1cncn1	-0.2	-0.3	-0.6	0.0	nt	nt
O=C(N/N=C/c1ccccc1[N+](=O)[O-])c1cccc2ccccc12	3.5	7.4*	0.2	-0.2	-0.1	3.5
Cc1ccc2nc(N3CCC(C(=O)N4CCc5ccccc5C4)CC3)nc(C)c2c1	-6.1	-0.2	-1.8	0.3	nt	nt
CNC(=O)NC(=O)C(C)OC(=O)C(NS(=O)(=O)c1ccc(F)cc1)C(C)O (stereo not drawn)	-2.2	0.2	-2.3	0.1	nt	nt
Cc1nn(C(=O)c2cccs2)c(N)c1-c1ccccc1	-68.8	1.3	6.1	0.0	nt	nt
CCCCOC(=O)C1=C(C)N(C)C(=O)NC1c1ccccc1Cl (stereo not drawn)	15.2	7.2*	-3.6	0.3	0.0	-9.2
CCCCC(=O)Nc1nnc(S(=O)(=O)N(C)c2cccc(C)c2)s1	1.2	6.7*	7.5	0.1	0.8	-2.5
O=C(Nc1ccc(N2CCC(NCCN3CCNC3=O)CC2)cc1)C1CCCC1	-12.9	6.3*	1.3	0.1	0.5	0.4
CCCCN(CCCC)S(=O)(=O)c1ccc2c(c1)OCC(=O)N2	-0.5	0.8	-0.1	0.0	nt	nt
CC(C)OC(=O)COc1ccc(C(=O)NCc2ccccc2)cc1	7.3	5.3*	-3.9	0.7	-0.5	-8.7
CCC(C)NC(=O)C1C2C(=O)N(Cc3ccccc3)CC23C=CC1(C)O3 (stereo not drawn)	7.7	8.7*	9.1	-0.1	-0.5	-7.9
CC(C)c1nc2ccccc2c2nn(CC(=O)N3CCN(C(=O)c4ccco4)CC3)c(=O)n12	9.6	15.1*	-6.5	-0.1	0.4	3.7
CC(C(=O)NCc1ccco1)N1CCN(C)CC1 (stereo not drawn)	6.1	2.0	-2.9	0.2	nt	nt
CCn1c(C)cc(/C=C/c2oc3ccccc3[n+]2CC)c1C	-5.5	-2.5	19.5	0.1	nt	nt
O=C(Cn1c(=O)oc2cc(S(=O)(=O)N3CCCCCC3)ccc21)NC1CCCCC1	0.8	-0.7	7.5	-0.1	nt	nt
Cc1n[nH]c(C)c1CCC(=O)N/N=C/c1ccc(Br)cc1	4.8	-0.3	10.4	0.1	nt	nt
Brc1cccc(-c2nnc(CN3CCN(Cc4ccccc4)CC3)o2)c1	-1.4	6.0*	2.1	0.1	-0.1	-3.6
COCCOC(=O)C1=C(C)Nc2ncnn2C1c1cccc(OC)c1 (stereo not drawn)	11.9	5.8*	4.3	-0.2	-0.5	-6.2
O=C(N[C@H]1C[C@H]2C(=O)N[C@@H](Cc3ccccc3)C(=O)N2C1)c1cccc(Br)c1	2.0	-1.3	-3.2	0.0	nt	nt
CC(=O)c1ccc(NC(=O)CSc2nc(-c3ccccc3)c3ccccc3n2)cc1	9.2	0.3	-7.3	0.0	nt	nt
